We go through 24 compounds from PubChem BioAssay (Tox21).

A short description of assay [1]: qHTS assay to identify aromatase inhibitors - cell viability counter screen (AID 743084).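 Note: cells stimulated with testosterone during compound exposure; nearly all actives have a fitted effect of over 55% in size.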 Note: potency is the fitted concentration of half-maximal effect.
For assay [2], the target named is Aryl hydrocarbon receptor (Homo sapiens) (UniProt P35869). Kind of assay: qHTS assay to identify small molecule that activate the aryl hydrocarbon receptor (AhR) signaling pathway (AID 743085).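 For activation: HG2L7.5c1 human HepG2 liver cells with stably integrated DRE-driven firefly reporter; series mostly up to about 70 µM.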 Note: nearly all actives have a fitted effect of over 15% in size. Note: potency is the fitted concentration of half-maximal effect. The essentials: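 Luminescence read-out: ONE-Glo reagent, 30 min at room temperature, in HG2L7.5c1 HepG2 reporter cells treated 24 h at 37C. Viability was measured beforehand by CellTiter-Fluor fluorescence after 30 min at 37C.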

Assay [3] is described as follows: qHTS assay to identify small molecule that activate the aryl hydrocarbon receptor (AhR) signaling pathway - cell viability counter screen (AID 743086). Note: nearly all actives have a fitted effect of over 45% in size. Note: potency is the fitted concentration of half-maximal effect. A digest of the protocol: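 Cytotoxicity counter screen: CellTiter-Fluor signal (30 min, 37 C) in 4000 HepG2 cells/well carrying the DRE-luciferase reporter, following 24 h compound exposure at 37 C.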
In general terms: Quantitative high-throughput screening tests each substance at several concentrations.

The target of assay [4] is Peroxisome proliferator-activated receptor gamma (Homo sapiens) (UniProt P37231). Description: qHTS assay to identify small molecule agonists of the peroxisome proliferator-activated receptor gamma (PPARg) signaling pathway (AID 743094; active = well fitted activation curve with a large enough effect in the signal ratio in the repeat runs, not every such curve was filed as active; the % refers to the signal ratio; note: potency is the fitted concentration of half-maximal effect). A digest of the protocol: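 GeneBLAzer PPARg UAS-bla HEK293H cells carrying a stably integrated beta-lactamase reporter were pre-incubated 5 h at 37C, then exposed to compounds in DMSO for 17 h at 37C; LiveBLAzer B/G FRET substrate was added for 1 h at room temperature and fluorescence read.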

Assay [5] can be described thus: qHTS assay for small molecule agonists of the antioxidant response element (ARE) signaling pathway - cell viability counter screen (AID 743203; calls by dose curve; note: nearly all actives have a fitted effect of over 55% in size; note: potency is the fitted concentration of half-maximal effect). A digest of the protocol: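 CellSensor ARE-bla HepG2 cells, 2,000 per well, rested 5 hrs at 37C/5% CO2, then exposed to compound in DMSO for 16 hrs; viability read as CellTiter-Glo luminescence after 30 min at room temperature, in the reporter wells.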

A short description of assay [6]: qHTS assay for small molecule activators of the heat shock response signaling pathway - cell viability counter screen (AID 743209). Note: nearly all actives have a fitted effect of over 50% in size. Note: potency is the fitted concentration of half-maximal effect. The essentials: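 CellSensor HSE-bla HeLa cells, plated overnight at 37 C/5% CO2, were exposed to compounds in DMSO for 5 h at 37 C. Viability was then read in the same wells by CellTiter-Glo luminescence after 30 min at room temperature.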

Assay [7] in a line: qHTS assay for small molecule activators of the heat shock response signaling pathway (AID 743210; active = well fitted activation curve with a large enough effect in the signal ratio in the repeat runs, with a control signal flat, not every such curve was filed as active; the % refers to the signal ratio; note: potency is the fitted concentration of half-maximal effect;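 for activation: HeLa cells with beta-lactamase reporter driven by heat shock elements; series mostly up to about 63 µM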). The essentials:
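HeLa HSE-bla cells, overnight plating; cpd in DMSO 5 h, 37 C; LiveBLAzer B/G FRET substrate 2.5 h RT; fluorescence intensity read.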

Assay [8] is described as follows: qHTS assay to identify small molecule antagonists of the peroxisome proliferator-activated receptor gamma (PPARg) signaling pathway - cell viability counter screen (AID 743194). Note: nearly all actives have a fitted effect of over 55% in size. Note: potency is the fitted concentration of half-maximal effect. The settings on record: Potency: co-treated with 50 nM rosiglitazone unless noted. A digest of the protocol: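 Viability was measured as CellTiter-Glo luminescence in GeneBLAzer PPARg UAS-bla HEK293H cells. These cells had been exposed 17 h at 37 C to compounds together with rosiglitazone at 50 nM final, with the beta-lactamase readout taken in the same wells.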

Assay [9] is described as follows: qHTS assay for small molecule agonists of the antioxidant response element (ARE) signaling pathway (AID 743202; active = well fitted activation curve with a large enough effect in the signal ratio in the repeat runs, not every such curve was filed as active; the % refers to the signal ratio; note: potency is the fitted concentration of half-maximal effect). A digest of the protocol:
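Quantitative high-throughput format in HepG2 cells bearing an integrated ARE-beta-lactamase reporter. Compound exposure lasted 16 h at 37 C, and fluorescence was read 2 h after adding LiveBLAzer B/G substrate at room temperature.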

Assay [10] deals with Peroxisome proliferator-activated receptor gamma (Homo sapiens) (UniProt P37231). Kind of assay: qHTS assay to identify small molecule antagonists of the peroxisome proliferator-activated receptor gamma (PPARg) signaling pathway (AID 743191; calls by dose curve; note: series mostly up to about 63 µM; nearly all actives have a fitted effect of over 30% in size). A digest of the protocol:
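Beta-lactamase reporter under UAS control in HEK293H PPARg-bla cells; compound treatment 17 h at 37C. Read-out: fluorescence intensity after 1 h room-temperature incubation with LiveBLAzer B/G FRET substrate.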

Values joined by “and” are separate entries in the source; they are usually repeats but may differ in a detail not shown here. Equal values may be shown once. Results filed as inconclusive are left out. Some compounds were tested as several samples or in several runs, with calls that do not always agree. Active and inactive are the calls of the source. Unless noted, calls come from the whole dose curve; as a rule, active = well fitted curve in the direction sought with a large enough effect in the repeat runs; inconclusive = weak or mixed curves; inactive = no such curve, though single readings can be large; an effect the other way counts as inactive or inconclusive.

Sequence of Peroxisome proliferator-activated receptor gamma (Homo sapiens) (P37231 whole entry, looked up): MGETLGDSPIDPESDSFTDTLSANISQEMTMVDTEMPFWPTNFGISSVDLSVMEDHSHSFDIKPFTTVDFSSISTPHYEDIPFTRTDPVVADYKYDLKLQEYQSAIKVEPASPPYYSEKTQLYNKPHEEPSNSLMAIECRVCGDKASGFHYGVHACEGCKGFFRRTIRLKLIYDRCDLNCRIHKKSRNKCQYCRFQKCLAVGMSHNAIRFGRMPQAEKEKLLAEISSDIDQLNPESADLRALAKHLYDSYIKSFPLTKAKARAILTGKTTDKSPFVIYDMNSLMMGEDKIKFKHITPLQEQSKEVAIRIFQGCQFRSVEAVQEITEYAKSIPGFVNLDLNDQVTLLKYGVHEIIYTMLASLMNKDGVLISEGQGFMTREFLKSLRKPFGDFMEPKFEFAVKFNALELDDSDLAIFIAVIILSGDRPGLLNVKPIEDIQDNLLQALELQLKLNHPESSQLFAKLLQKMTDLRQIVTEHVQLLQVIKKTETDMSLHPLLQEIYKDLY
Sequence of Aryl hydrocarbon receptor (Homo sapiens) (P35869 whole entry, looked up): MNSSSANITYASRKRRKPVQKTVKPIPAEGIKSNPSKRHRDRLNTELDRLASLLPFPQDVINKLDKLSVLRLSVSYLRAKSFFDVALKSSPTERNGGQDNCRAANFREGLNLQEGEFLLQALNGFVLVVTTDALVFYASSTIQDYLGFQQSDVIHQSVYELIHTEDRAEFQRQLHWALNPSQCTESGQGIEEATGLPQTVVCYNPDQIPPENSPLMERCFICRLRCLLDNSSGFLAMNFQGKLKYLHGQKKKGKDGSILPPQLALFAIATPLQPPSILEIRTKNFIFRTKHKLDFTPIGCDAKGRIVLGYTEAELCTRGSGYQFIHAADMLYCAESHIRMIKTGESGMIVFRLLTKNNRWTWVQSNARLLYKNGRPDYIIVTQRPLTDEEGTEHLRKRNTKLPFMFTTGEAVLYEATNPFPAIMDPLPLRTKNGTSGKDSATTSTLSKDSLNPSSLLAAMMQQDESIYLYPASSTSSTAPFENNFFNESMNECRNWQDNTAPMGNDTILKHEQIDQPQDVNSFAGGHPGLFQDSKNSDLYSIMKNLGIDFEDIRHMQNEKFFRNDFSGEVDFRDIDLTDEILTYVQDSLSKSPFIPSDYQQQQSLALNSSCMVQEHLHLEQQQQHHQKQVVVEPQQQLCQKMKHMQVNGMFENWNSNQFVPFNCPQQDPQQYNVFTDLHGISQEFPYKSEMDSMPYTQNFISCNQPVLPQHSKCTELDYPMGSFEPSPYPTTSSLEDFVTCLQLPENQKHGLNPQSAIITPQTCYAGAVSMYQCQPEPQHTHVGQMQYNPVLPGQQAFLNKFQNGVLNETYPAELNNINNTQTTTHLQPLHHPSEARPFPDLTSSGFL

As to `CCOC(=O)CC(=O)CCl`, the Potency was 30.6 µM (active) in assay [1] and 21.9 µM (active) in [4]. For the same compound, the Potency entry in assay [2], in assay [3] and in assay [5] was “inactive” in each case.

In the case of `ClC1=C(Cl)[C@]2(Cl)[C@H]3[C@H]([C@H]4C=C[C@H]3C4)[C@@]1(Cl)C2(Cl)Cl`, the Potency entry in [1], in assay [2], in assay [3], in assay [4], in assay [5] and in [6] was “inactive” in each case. Also, the Potency result in [7] was “inactive”.

Turning to `COc1cc(N)c(Cl)cc1C(=O)NC1CN2CCC1CC2` (stereo not given), the Potency entry in [1], in [2], in [3], in [4], in assay [8] and in [9] was “inactive” throughout. Further, the Potency result in [5] and in assay [7] was “inactive” each time.

As for `[Cl][Sb]([Cl])[Cl]`, the Potency result in [1], in assay [2], in [3], in assay [4], in [5] and in assay [6] was “inactive” throughout. Moreover, the Potency in assay [9] was 5.45 µM (active).

In the case of `CC(C)OS(C)(=O)=O`, the Potency entry in [1], in assay [2], in assay [3], in [4], in assay [10] and in [8] was “inactive” in each case. Further, the Potency result in assay [9], in assay [5], in assay [6] and in assay [7] was “inactive” each time.

In the case of `ClC(Cl)=C(c1ccc(Cl)cc1)c1ccc(Cl)cc1`, the Potency entry in assay [1], in assay [2], in assay [3], in assay [4] and in assay [8] was “inactive” throughout. For the same compound, the Potency in assay [6] was 50.2 µM (active) and 17.4 µM (active).

Regarding `O=[N+]([O-])c1ccc(Oc2ccc(C(F)(F)F)cc2[N+](=O)[O-])cc1`, the Potency entry in assay [1], in assay [3], in [4], in assay [8], in [5] and in assay [6] was “inactive” in each case. In addition, the Potency entry in assay [7] is “inactive”. The Potency in assay [2] was 30.6 µM (active).

Consider `CC(=O)C(Cl)(Cl)Cl`, for which the results for the Potency in assay [1], in assay [3] and in [5] were 18.7 µM (active), 23.5 µM (active) and 0.743 µM (active), respectively. Also, the Potency entry in assay [2], in assay [4] and in assay [6] was “inactive” in each case.

With `CCCCCCCCCCCCCN1CC(C)OC(C)C1` (stereo not given), the Potency entry in assay [1], in assay [2], in assay [3], in assay [4], in assay [5] and in [6] was “inactive” each time. In assay [7], the Potency entry was “inactive”.

For `ClC1=C(Cl)C2(Cl)C3C(Cl)C=CC3C1(Cl)C2(Cl)Cl` (stereo not given), the Potency result in assay [1], in [2], in assay [3] and in [4] was “inactive” in each case. In addition, the Potency in assay [8] was 55.2 µM (active) and 24.5 µM (active); in [5] it was 61.1 µM (active).

For `Clc1ccc(C(c2ccc(Cl)cc2)C(Cl)(Cl)Cl)cc1`, the Potency result in [1], in [2], in [3], in assay [4], in assay [10] and in [7] was “inactive” in each case. The Potency in [5] was 48.9 µM (active) and inactive; in [6], 55.3 µM (active) and 54.9 µM (active) and inactive.

`N#CCCSCCC#N`: the Potency entry in assay [1], in [2], in [3], in [4], in assay [10] and in [8] was “inactive” in each case. For the same compound, the Potency result in assay [9], in assay [5], in assay [6] and in assay [7] was “inactive” in each case.

On to `Nc1ccccc1C(=O)OC/C=C/c1ccccc1`, for which the Potency entry in [1], in [3] and in [4] was “inactive” each time. Further, the Potency was 61.3 µM (active) in assay [2], 68.7 µM (active) in assay [5] and 34.8 µM (active) in assay [6].

Regarding `CC1CCC(C(C)C)C(OC(=O)c2ccccc2N)C1` (stereo not given), in assay [1], the Potency result was “inactive and 47.9 µM (active)”. For the same compound, the Potency result in assay [2], in assay [3], in [4] and in assay [5] was “inactive” in each case.

Regarding `Clc1ccc(CCC(Cn2ccnc2)Sc2c(Cl)cccc2Cl)cc1` (stereo not given), in assay [1], the Potency entry was “inactive”.

Regarding `c1ccc2c(c1)[nH]c1cnccc12`, the Potency entry in assay [1], in [3], in assay [4], in assay [10], in [8] and in [5] was “inactive” in each case. Further, the Potency entry in assay [6] was “inactive”. In assay [2], the Potency is 54.5 µM (active).

For `C1CCC2CCCCC2C1` (stereo not given), the Potency entry in assay [1], in [2], in assay [3], in assay [4], in [8] and in [5] was “inactive” each time. Also, the Potency result in assay [6] and in [7] was “inactive” each time.

Regarding `C[C@@H]1CC[C@@]2(OC1)O[C@H]1[C@@H](O)[C@H]3[C@@H]4CC[C@H]5C[C@@H](O[C@@H]6O[C@H](CO)[C@H](O[C@@H]7O[C@H](CO)[C@@H](O)[C@H](O[C@@H]8OC[C@@H](O)[C@H](O)[C@H]8O)[C@H]7O[C@@H]7O[C@H](CO)[C@@H](O)[C@H](O[C@@H]8O[C@H](CO)[C@@H](O)[C@H](O)[C@H]8O)[C@H]7O)[C@H](O)[C@H]6O)[C@H](O)C[C@]5(C)[C@H]4CC[C@]3(C)[C@H]1[C@@H]2C`, the Potency in [1] was 2.9 µM (active); in assay [3], 20.5 µM (active); in [5], 20.5 µM (active); in assay [6] it was 29.2 µM (active). Also, the Potency result in [2] is “inactive”.

Regarding `CC[C@H]1C[C@@H]2C[C@H]3c4[nH]c5ccc(OC)cc5c4CCN(C2)[C@@H]13`, the Potency entry in [1], in assay [3], in assay [9], in [5] and in assay [6] was “inactive” throughout. For the same compound, the Potency was 8.49 µM (active) in [2] and 45.9 µM (active) in assay [7].

`Clc1ccc(COC(Cn2ccnc2)c2ccc(Cl)cc2Cl)cc1` (stereo not given): the Potency in [1] is 33.5 µM (active) and 45.3 µM (active) and 60.9 µM (active); in assay [5], 25.5 µM (active) and 19.3 µM (active) and 33.5 µM (active); in assay [6] it was 36.3 µM (active) and 12.3 µM (active). Besides, the Potency result in [2] and in assay [4] was “inactive” in each case.

Regarding `O=[N+]([O-])c1c2ccccc2cc2ccccc12`, the Potency entry in assay [1], in assay [3] and in [6] was “inactive” in each case. The Potency in assay [2] is 15.8 µM (active); in [9], 21.4 µM (active).

Consider `Cc1cc(C)c(C2=C(OC(=O)CC(C)(C)C)C3(CCCC3)OC2=O)c(C)c1`, for which the Potency entry in [1], in assay [2], in [3], in assay [8], in assay [5] and in [6] was “inactive” throughout. The Potency entry in assay [7] was “inactive”.

Turning to `CCOP(=O)(NC(C)C)Oc1ccc(SC)c(C)c1` (stereo not given), the Potency result in assay [1], in [4] and in assay [5] was “inactive” each time. Also, the Potency in assay [2] was 14.8 µM (active).

`CCOC(=O)C1(c2ccccc2)CCN(CCC(C#N)(c2ccccc2)c2ccccc2)CC1`: the Potency result in [1], in assay [2], in [8], in assay [5] and in assay [6] was “inactive” in each case. Also, the Potency entry in assay [3] was “inactive and 59.6 µM (active)”.
